40 compounds from PubChem BioAssay (Tox21) can be followed below.

Inconclusive results are not listed. Where a call stands in place of a potency, no number is given. A number with no mark means an inactive call. Activity calls are given as the source filed them. Calls come from the whole dose curve; as a rule, active = well fitted activation curve with a large enough effect in the repeat runs; inconclusive = weak or mixed curves; inactive = no such curve, though single readings can be large or run the other way.
Potency is the fitted concentration of half-maximal effect.

A short description of the test: qHTS assay for small molecules that induce genotoxicity in human embryonic kidney cells expressing luciferase-tagged ATAD5 (AID 651632). Note: nearly all actives have a fitted effect of over 15% in size. The following applies: HEK293T ATAD5-luciferase induction, 16 h; series mostly up to 83.3 µM. An excerpt: U.S. Tox21 Program National Center for Advancing Translational Sciences [NCATS] NIH Chemical Genomics Center [NCGC] U.S. Environmental Protection Agency [EPA] National Institutes of Environmental Health Sciences [NIEHS] National Toxicology Program [NTP] U.S. Food and Drug Administration [FDA] Tox21 Assay Overview: As cancer cells divide rapidly and during every cell division they need to duplicate their genome by DNA replication. The failure to do so results in the cancer cell death. Based on this concept, many chemotherapeutic agents were developed but have limitations such as low efficacy and severe side effects etc. A new cell based assay was developed to find the compounds that effectively block DNA replication either by directly damaging DNA or by inhibiting other cellular mechanisms. Enhanced Level of Genome Instability Gene 1 (ELG1; human ATAD5) protein levels increase in response to various types of DNA damage. Using a luciferase reporter-gene tagged with ATAD5, a cell-based assay [developed by Kyungjae Myung, NHGRI, NIH] was used to measure the induction of ATAD5 in human embryonic kidney cells (HEK293T). So, increase in luciferase activity can be used to identify the compounds that cause genetic stress.
Tox21 Assay Protocol Summary: For genotoxicity screening, 2,000 cells in 5 uL/well were dispensed into white, solid-bottom 1536-well plates using a Multidrop Combi (Thermo Scientific) dispenser. Following transfer of 23 nL compound or DMSO vehicle by a pin tool, the plates were incubated 16 hr at 37C and 5% CO2. 5 ul Amplite (AAT Bioquest, Inc.) was then added to each plate and following 30 min incubation at room temperature, luciferase activity was quantified on a ViewLux CCD-based plate reader.
On the technique in general: In qHTS, concentration-response curves come from the screen itself.
Take `O=C(NS(=O)(=O)/C=C/c1ccccc1)c1ccc(F)cc1Cl`: the Potency is 15.4 µM (active).
On to `CCCCCCCCCCCCCOC(=O)CCSCCC(=O)OCCCCCCCCCCCCC`, for which the Potency entry was “inactive”.
On to `COC(=O)C1=C(C)NC(C)=C(C(=O)OC(C)(C)CN(C)CCC(c2ccccc2)c2ccccc2)C1c1cccc([N+](=O)[O-])c1` (stereo not given), for which the Potency entry is “inactive”.
As for `O=C(CCS)OCC(COC(=O)CCS)(COC(=O)CCS)COC(=O)CCS`, the Potency result is “inactive”.
For the compound `COc1ccc(-n2nc(C(F)F)cc2-c2ccc(S(C)=O)cc2)cc1` (stereo not given), the Potency entry is “inactive”.
The same measure, in the same setting: the value for `O=C(O)CO` was “inactive”; that for `C=CC(=O)NC(C)C` was “inactive”; that for `CC(C)c1ccc(C#N)cc1` was “inactive”.
Regarding `CC(CN(CCN(CC(C)OCCO)CC(C)OCCO)CC(C)OCCO)OCCO` (stereo not given), the Potency entry was “inactive”.
Take `COc1ccc(C)cc1`: the Potency entry is “inactive”.
On to `CCCOC(=O)c1c(Cl)c(Cl)c(Cl)c(Cl)c1C(=O)OCCC`, for which the Potency result was “inactive”.
`CS(=O)(=O)c1ccc([C@@H](C[C@H]2CCC(=O)C2)C(=O)Nc2cnccn2)cc1Cl`: the Potency result is “inactive”.
Still for that read-out and setting: under `CC(=O)OC(C)C[N+](C)(C)C` (stereo not given) stands “inactive”; under `CC(C)(O)CCc1ccccc1`, “inactive”.
For `CCSC(=O)N(CC)CC`, the Potency entry is “inactive”.
In the case of `O=C(O)CCCc1c[nH]c2ccccc12`, the Potency entry is “inactive”.
Still for that read-out and setting: the value for `O=C1NC(=O)c2cccc3cccc1c23` was “inactive”; that for `CCCCCCCCCCCCCCCCCC(=O)OCC(CC)CCCC` (stereo not given) was “inactive”.
Consider `CCC(Cl)CC(Cl)C(Cl)C(Cl)C(Cl)C(C)Cl` (stereo not given), for which the activation was 8.79% [at 17.9 µM].
`Cc1ccc(Nc2c(F)cccc2Cl)c(CC(=O)O)c1`: the Potency entry was “inactive”.
On to `Nc1nc2ccc(OC(F)(F)F)cc2s1`, for which the Potency is 11.9 µM (active).
The same measure, in the same setting: under `C=C(C)C(=O)OCCC(F)(F)C(F)(F)C(F)(F)C(F)(F)C(F)(F)C(F)(F)F` stands “inactive”; under `CC(=O)N[C@@H](Cc1ccc(O)cc1)C(=O)O`, “inactive”.
The same measure, in the same setting: under `CC(=O)C(=O)CC(C)C` stands “inactive”; under `COc1cc(NS(=O)(=O)c2ccc(N)cc2)nc(C)n1`, “inactive”.
Turning to `CCCCCCC(O)CCCCCCCCCCC(=O)OC` (stereo not given), the Potency entry was “inactive”.
Consider `CC(C)C(=O)OCCOc1ccccc1`, for which the Potency entry is “inactive”.
Regarding `CCN(CC)c1cccc(O)c1`, the Potency result was “inactive”.
As to `O=c1[nH]c2cc(C(F)(F)F)c(N3CCOCC3)cc2n(CP(=O)(O)O)c1=O`, the Potency result is “inactive”.
Turning to `COc1ccc(-c2cc(C(F)F)nn2-c2ccc(S(N)(=O)=O)cc2)cc1F`, the Potency result is “inactive”.
As for `Nc1ccc(N=Nc2ccc(N)cc2)cc1`, the Potency is 5.44 µM (active).
Regarding `CNS(=O)(=O)c1cc(C(=O)N2CCC(CCN3C4CCC3CC(n3c(C)nc5ccccc53)C4)(c3cccc(F)c3)CC2)c(Cl)cc1F` (stereo not given), the Potency entry is “inactive”.
The same measure, in the same setting: under `Nc1ccc(S(=O)(=O)NCc2ccccc2)cc1` stands “inactive”; under `CCNc1nc(N)nc(Cl)n1`, “inactive”; under `C[C@H](CS)C(=O)N1CCC[C@H]1C(=O)O`, “inactive”.
Same read-out and setting: under `CCCCCCCCCCCCCOS(=O)(=O)O` stands “inactive”; under `FC(F)(F)C(F)(F)C(F)(F)C(F)(F)CCI`, “inactive”; under `CCCCCCCC/C=C\CCCCCCCC(=O)OCCO`, “inactive”.
In the case of `CCCCCCCCCCCCCCCC(=O)OCC`, the Potency result is “inactive”.
Same read-out and setting: the value for `COc1cc(C(C)=O)ccc1OCCCN1CCC(c2noc3cc(F)ccc23)CC1` was “inactive”.
